Drawing on PubChem BioAssay (NCI), this text covers growth for 15 compounds.

Each structure is given as a SMILES string. Compounds without any hit were thinned out: in the full panel of roughly 83,000, 20% have a hit.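 Cell lines were cultured in 96-well plates, exposed to a single compound concentration, and assessed for percent growth 48 hours later.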 Values without a mark were called inactive. Active and inactive are the calls of the source. How the source made its calls: active means growth percent below 10; inactive means the rest.

Common to all, as to experiment: NCI-60 one-dose screen, 48 h (100 = growth as untreated, 0 = no growth, -100 = all killed)
For one experiment, the system named is SK-MEL-2 melanoma. The conditions noted are these: 10 µM unless noted.
A further experiment deals with EKVX NSCLC. The following applies: 10 µM unless noted.
The subject of a further experiment is SN12C renal. The conditions noted are these: 10 µM unless noted.
For another experiment, the system named is UO-31 renal. The following applies: 10 µM unless noted.
A further experiment relates to TK-10 renal. The conditions noted are these: 10 µM unless noted.
For the next experiment, the system named is A498 renal. The conditions noted are these: 10 µM.
The subject of another experiment is HL-60(TB) leukemia. The conditions noted are these: 10 µM unless noted.
For another experiment, the system named is CCRF-CEM leukemia. The following applies: 10 µM unless noted.
Another experiment relates to CAKI-1 renal. The conditions noted are these: 10 µM unless noted.
Another experiment relates to ACHN renal. The conditions noted are these: 10 µM unless noted.

Take `CC1(C)N=C(N)N=C(N)N1c1ccc(CCCCc2ccc(Cl)c(S(=O)(=O)F)c2)c(Cl)c1`: the growth with SK-MEL-2 melanoma was 38.7%; with EKVX NSCLC, 45.3%; in the experiment with SN12C renal it was 24.6%; in the experiment with UO-31 renal, 27.3%; in the experiment on TK-10 renal, 41.7%; with A498 renal it was 69.6%. Also, the growth in the experiment on HL-60(TB) leukemia was -43.9% (active); in the experiment on CCRF-CEM leukemia, 3.5% (active).

Consider `CCn1nccc1NC(=O)C(=O)c1cn(Cc2ccc(F)cc2)c2cccc(OC)c12`, for which the growth is 48.2% in the experiment with SK-MEL-2 melanoma; 81.6% with EKVX NSCLC; 86.9% with SN12C renal; 47.5% in the experiment with UO-31 renal; 120% in the experiment on TK-10 renal; 98.6% with CAKI-1 renal. For the same compound, the results for the growth in the experiment on A498 renal, in the experiment on HL-60(TB) leukemia and with CCRF-CEM leukemia were 94.1%, 56.8% and 76.6%, respectively.

Turning to `O=C(CC1(O)C(=O)Nc2ccccc21)c1ccc(C(=O)NCC2CCC3(CC2)OOC2(CCCCC2)OO3)cc1` (configuration not stated), the growth in the experiment on SK-MEL-2 melanoma is 70.7%; in the experiment with EKVX NSCLC it was 58.3%; with SN12C renal, 74.4%; with UO-31 renal, -77.2% (active); with TK-10 renal it was 104%; in the experiment on CAKI-1 renal, 39.5%. The growth is 93.7% in the experiment with A498 renal and 7.85% (active) in the experiment with CCRF-CEM leukemia.

As for `Clc1cccc(Cl)c1Cl`, the growth with SK-MEL-2 melanoma was 74.5%; in the experiment with EKVX NSCLC, 95.7%; in the experiment with SN12C renal it was 120%; in the experiment on UO-31 renal, 85.3%; in the experiment on TK-10 renal, 86.8%; in the experiment on A498 renal it was 107%. Besides, the growth in the experiment with HL-60(TB) leukemia is 99.6%.

`O=C1C2C(C(=O)[N]1[Hg][c]1cccs1)C1(Cl)C(Cl)=C(Cl)C2(Cl)C1(Cl)Cl` (configuration not stated): the growth with SK-MEL-2 melanoma is 54.6%; with EKVX NSCLC, 34.5%; in the experiment on SN12C renal it was -46.9% (active); with UO-31 renal, -29.8% (active); in the experiment with TK-10 renal it was 49.9%; with CAKI-1 renal, 1.56% (active). In addition, the results for the growth with A498 renal and in the experiment on CCRF-CEM leukemia were 124% and -14.1% (active), respectively.

For the compound `O=[N+]([O-])CC(c1ccccc1Cl)c1c(-c2ccccc2)[nH]c2ccccc12` (configuration not stated), the growth is 27.2% in the experiment on SK-MEL-2 melanoma; 40.6% in the experiment on EKVX NSCLC; 53.4% with SN12C renal; 45.1% in the experiment on UO-31 renal; 61.6% in the experiment on TK-10 renal; 24.4% in the experiment on CAKI-1 renal. Also, the growth with HL-60(TB) leukemia was 6.94% (active); with CCRF-CEM leukemia, 23.6%.

On to `CC[C@H](C)[C@H](NC(=O)c1nccn1C)C(=O)N(C)[C@H](C[C@@H](OC(C)=O)c1nc(C(=O)N[C@@H](Cc2ccccc2)C[C@H](C)C(=O)OC)cs1)C(C)C`, for which the growth with SK-MEL-2 melanoma is 28.5%; with EKVX NSCLC, 52.8%; in the experiment with SN12C renal, 40.2%; in the experiment with UO-31 renal it was 47.3%; with TK-10 renal, 41.9%; in the experiment with CAKI-1 renal, 33.8%. In addition, the growth in the experiment with A498 renal is -9.78% (active); in the experiment with HL-60(TB) leukemia, -43.5% (active); in the experiment with CCRF-CEM leukemia, 15.9%.

As to `c1ccc(CSC(c2ccccc2)c2ccccc2)cc1`, the growth with SK-MEL-2 melanoma was 114%; with EKVX NSCLC, 117%; with SN12C renal, 101%; with UO-31 renal, 92.2%; with TK-10 renal, 123%; in the experiment with CAKI-1 renal, 96.7%. The growth was 123% with A498 renal, 68.5% with HL-60(TB) leukemia and 117% in the experiment on CCRF-CEM leukemia.

As for `ClC1=C(Cl)C(Cl)(C2(Cl)C(Cl)=C(Cl)C(Cl)=C2Cl)C(Cl)=C1Cl`, the growth in the experiment on SK-MEL-2 melanoma was 16.9%; in the experiment with EKVX NSCLC, 5.58% (active); in the experiment with SN12C renal, -25.2% (active); in the experiment with UO-31 renal it was -89.6% (active); in the experiment on TK-10 renal it was -91.3% (active); with A498 renal, 67%. Moreover, the growth with HL-60(TB) leukemia is -36.3% (active); in the experiment with CCRF-CEM leukemia, -57.6% (active).

As for `Oc1ccc2c3c1OC1[C@@H](O)CC[C@@]4(O)[C@@H](C2)N(CC2CCC2)CC[C@]314` (some centres not stated), the growth in the experiment with SK-MEL-2 melanoma was 118%; in the experiment with EKVX NSCLC, 99.7%; with SN12C renal, 103%; with UO-31 renal, 83.2%; in the experiment on TK-10 renal, 106%; with CAKI-1 renal, 94%. Further, the growth in the experiment with A498 renal was 94.7%; with HL-60(TB) leukemia, 102%.

For the compound `CCC1CC(O)c2c(O)c3c(c(O)c2C1O)C(=O)c1cccc(O)c1C3=O` (configuration not stated) (tested in a mixture with another compound), the growth in the experiment with SK-MEL-2 melanoma was -63% (active); in the experiment on EKVX NSCLC, -4.25% (active); in the experiment on SN12C renal, 0.851% (active); with UO-31 renal, -32.9% (active); with TK-10 renal, -13.7% (active); in the experiment with ACHN renal it was -18.1% (active). The growth in the experiment on CCRF-CEM leukemia was -21.5% (active).

Regarding `COC(=O)[C@@H](C)C[C@H](Cc1cn(C)c2ccccc12)NC(=O)c1csc([C@@H](C[C@H](C(C)C)N(C)C(=O)[C@@H](NC(=O)[C@H]2CCCCN2C)C(C)C)OC(C)=O)n1`, the growth with SK-MEL-2 melanoma was 39%; in the experiment with EKVX NSCLC, 46.4%; with SN12C renal it was 23.5%; in the experiment with UO-31 renal, 34.1%; in the experiment on TK-10 renal, 28.1%; with A498 renal, -1.42% (active). Also, the growth was -39.1% (active) with HL-60(TB) leukemia and 10.8% in the experiment on CCRF-CEM leukemia.

For `COc1ccc2c(c1)c(C1(O)CC(CSC#N)OC1=O)cn2C(=O)c1ccc(Cl)cc1` (configuration not stated), the growth in the experiment with SK-MEL-2 melanoma was 80%; in the experiment on EKVX NSCLC, 89.6%; with SN12C renal, 94%; with UO-31 renal, 78.5%; in the experiment on TK-10 renal it was 103%; with CAKI-1 renal it was 82.9%. For the same compound, the values for the growth in the experiment with A498 renal, in the experiment on HL-60(TB) leukemia and with CCRF-CEM leukemia were 153%, 94.6% and 82%, respectively.

In the case of `O=[N+]([O-])c1c(Br)sc(Br)c1[N+](=O)[O-]`, the growth is -20.9% (active) in the experiment on SK-MEL-2 melanoma; 72.5% in the experiment with EKVX NSCLC; 30% in the experiment with SN12C renal; -65.7% (active) in the experiment with UO-31 renal; -78.3% (active) in the experiment on TK-10 renal; -56.4% (active) in the experiment on ACHN renal. Besides, the growth in the experiment with A498 renal was 111%; in the experiment with CCRF-CEM leukemia, -18.9% (active).

As for `[Cl][Hg][c]1cc(Br)cc(Br)c1`, the growth in the experiment on SK-MEL-2 melanoma is 41.3%; in the experiment with EKVX NSCLC it was 80%; with SN12C renal, 24%; in the experiment with UO-31 renal it was 102%; in the experiment on TK-10 renal, 121%; with A498 renal, 75.4%. Further, the growth was -27% (active) with HL-60(TB) leukemia and 1.44% (active) with CCRF-CEM leukemia.
